Compounds with a hit are over-represented: about 11% of the library has one in this group of screens.
hNpr1 antagonist: Natriuretic polypeptide receptor (hNpr1) antagonism - Primary qHTS | Atrial natriuretic peptide receptor 1 (Homo sapiens), P16066 | HEK293 hNpr1 GloSensor cGMP, ANP-stimulated luminescence | Potency, µM (highest dose often 46.3 µM), actives largely listed as inhibitors | actives 1.6% (n = 76,000) | AID 1347048, 2019; calls by dose curve; further: nearly all actives have a fitted effect of over 60% in size
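Compound pre-incubated 30 min at room temperature on GloSensor-loaded HEK293 cells stably carrying hNpr1 and the pGS-40F cGMP biosensor. Stimulation uses hNppA at 0.1 nM final; luminescence is taken at baseline and 20 min post-agonist.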
HEK293 tox: Cytotoxic Profiling in HEK 293 Cell Line of Diverse Libraries Using Quantitative High-Throughput Screening; actives 6.6% (n = 94,000); Potency, µM (doses to about 115 µM), most hits filed as inhibitors; AID 1345083, 2018; HEK 293 viability, ATP luminescence (CellTiter-Glo), 48-72 h; further: nearly all actives have a fitted effect of over 60% in size
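Luminescence from cellular ATP, measured with CellTiter-Glo, indicates HEK 293 viability. Cells plated at 250 cells/well are treated with compound for 48 or 72 hr at 37 degree Celsius before reagent addition.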
NIH3T3 tox: Cytotoxic Profiling in NIH 3T3 Cell Line of Diverse Libraries Using Quantitative High-Throughput Screening | AID 1345082, 2018 | NIH 3T3 viability, CellTiter-Glo ATP luminescence, 48-72 h | Potency, µM (doses to about 96.7 µM), most hits filed as inhibitors | actives 4.3% (n = 94,000); further: nearly all actives have a fitted effect of over 55% in size
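Cells were seeded at 400 per well, treated with pin-transferred compound, and kept 48 or 72 hr at 37 °C before CellTiter-Glo addition and luminescence imaging of cellular ATP.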
FLuc inh: Firefly luciferase inhibition profiling of diverse chemical library using quantitative high-throughput screening | Potency, µM (series often up to 115 µM), hits mostly inhibitors | actives 2.5% (n = 76,000) | purified P. pyralis luciferase, luminescence, biochemical | Luciferin 4-monooxygenase (Photinus pyralis), P08659; further: nearly all actives have a fitted effect of over 65% in size
Target sequence (P08659 whole entry, looked up): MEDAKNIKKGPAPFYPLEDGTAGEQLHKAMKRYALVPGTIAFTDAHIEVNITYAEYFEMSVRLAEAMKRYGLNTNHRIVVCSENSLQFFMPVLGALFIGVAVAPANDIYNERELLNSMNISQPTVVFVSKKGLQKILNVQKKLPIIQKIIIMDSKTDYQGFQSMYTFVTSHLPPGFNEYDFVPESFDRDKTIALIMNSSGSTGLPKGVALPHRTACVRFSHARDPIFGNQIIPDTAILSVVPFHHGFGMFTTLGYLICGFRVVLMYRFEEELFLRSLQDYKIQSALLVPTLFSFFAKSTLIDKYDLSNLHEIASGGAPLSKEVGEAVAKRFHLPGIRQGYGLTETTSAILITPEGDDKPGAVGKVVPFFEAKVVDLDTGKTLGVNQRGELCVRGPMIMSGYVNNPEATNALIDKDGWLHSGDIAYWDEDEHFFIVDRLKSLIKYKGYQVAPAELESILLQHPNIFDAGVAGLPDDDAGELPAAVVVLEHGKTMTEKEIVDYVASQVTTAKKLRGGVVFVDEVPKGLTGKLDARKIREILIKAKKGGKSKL
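Cell-free enzyme assay, 10nM P. pyralis luciferase, luciferin and ATP each at 10uM. Inhibition profiled over a 6-point titration, read as luminescence.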
Of the large screens only hits and unclear results are named; the others gave an inactive call; ! = a repeat was not active. Unless noted, the call rests on the fitted dose curve; in most records, active means well fitted curve in the direction sought with a large enough effect; inconclusive means small, poorly fitted or top-dose-only effect, or another doubt; inactive means no such curve, though single readings can be large; an effect the other way counts as inactive or inconclusive.

CCCN1CCC2(CCN([S+](=O)([O-])c3cccs3)CC2)Oc2ccccc21	HEK293 tox 45µM, NIH3T3 tox inconclusive
O=S(=O)(NC1CCc2nnc(C3CC3)n2CC1)c1cccs1 (stereo not drawn)	none
O=C(CC1CCCCN(Cc2ccccc2)C1=O)N1CCc2ccccc2C1 (stereo not drawn)	HEK293 tox 45µM, NIH3T3 tox inconclusive
Cc1noc(C)c1CC(=O)N1CCCCCC1c1nnc(-c2ccccc2)o1 (stereo not drawn)	none
CC(C)NC(=O)c1cc(-c2ccccc2F)nc2c1cnn2C	NIH3T3 tox inconclusive (no result: hNpr1 antagonist, FLuc inh)
Cc1nc2c(c(-c3ccc(O)cc3)n1)CN(C(=O)c1ccc(C(F)(F)F)cc1)CCC2	none
Cn1cccc1C(=O)NC[C@H]1O[C@@H](CO)[C@@H](O)C1N1CCN(c2ccccc2)CC1 (stereo partly drawn)	HEK293 tox inconclusive, NIH3T3 tox inconclusive
O=C1NC(=NC2CCCC2)C2(CCN([S+](=O)([O-])c3cccs3)C2)N1c1cccnc1 (stereo not drawn)	none (no result: hNpr1 antagonist, FLuc inh)
COc1ccc(-c2cc(N3CCCC(NC(=O)c4ccc(F)c(F)c4)C3)n[nH]2)cc1 (stereo not drawn)	HEK293 tox inconclusive, NIH3T3 tox inconclusive, FLuc inh inconclusive
CC(C)CCN1CCOc2cc(C(=O)NCc3ccccc3)ccc2C1	HEK293 tox inconclusive, NIH3T3 tox inconclusive
CCN(CC)C(=O)c1cc2c(s1)CCC(C(=O)O)C2 (stereo not drawn)	none
COc1ccc(NC(=O)NCCc2noc(C3CC3)n2)cc1OC	none
COc1cc(-c2nc(-c3c(C)noc3C)cc3cc(CN(C)C)oc23)ccn1	HEK293 tox 79.4µM, NIH3T3 tox 39.8µM
Clc1ccc(Nc2cnc3ccc(-c4ccccc4)nn23)nc1	hNpr1 antagonist inconclusive, HEK293 tox inconclusive, NIH3T3 tox inconclusive
COc1ccccc1-c1cc(-c2ccncc2)c2cncn2c1	HEK293 tox 89µM, NIH3T3 tox 11µM
CC1CCC2(CC1)NC(=O)N(CC(=O)Nc1ccc(C(C)C)cc1)C2=O (stereo not drawn)	HEK293 tox 28µM, NIH3T3 tox inconclusive
O=C(NCCc1ccncc1)c1coc(COc2ccc(F)cc2Cl)n1	HEK293 tox 32µM, NIH3T3 tox inconclusive
CN1C(=O)CC(C(=O)O)C12CCN(Cc1cnn(-c3ccc(F)cc3)c1)CC2 (stereo not drawn)	none
CN(C)c1ccc(CN2CCC3(C2)C(=O)N(c2ccccc2)c2ccccc23)cc1 (stereo not drawn)	HEK293 tox inconclusive, NIH3T3 tox 45µM (no result: hNpr1 antagonist, FLuc inh)
O=C(NC[C@H]1O[C@H](Cc2cc(CN3CCNCC3)on2)CC[C@@H]1O)c1ccccc1F	none
CC(c1cccs1)N(C)C(=O)c1cccc(Cl)c1 (stereo not drawn)	HEK293 tox 100µM
Cc1ccc(C2Cn3nnc(C(=O)N4CCC(C(=O)NCc5ccccc5)CC4)c3CO2)cc1 (stereo not drawn)	FLuc inh 39.8µM
COc1ccc(C(=O)N2CCC3(CC2)CC(N2CCCC2)CCO3)cc1 (stereo not drawn)	none (no result: hNpr1 antagonist, FLuc inh)
O=C(c1ccc(Cl)cc1)N1CC2(CCN(Cc3ccc(Cl)cc3)CC2)Cc2ccccc21	HEK293 tox 40µM, NIH3T3 tox 35µM (no result: hNpr1 antagonist, FLuc inh)
O=C(NC1CCN(Cc2cccc(-c3ccc(F)c(F)c3)c2)CC1)c1ccc(C(F)(F)F)cc1	none (no result: hNpr1 antagonist, FLuc inh)
CN(C)c1ccc2ncc(Nc3ccc(Cl)cn3)n2n1	HEK293 tox inconclusive, NIH3T3 tox 112µM
COc1ccccc1C(=O)NC[C@@H]1C=C(C)[C@H](Cc2nc3ccccc3[nH]2)C[C@H]1C(C)C	hNpr1 antagonist inconclusive, HEK293 tox inconclusive, NIH3T3 tox 32µM
COC[C@@H]1[C@@H](NC(=O)c2cnc(C)nc2-c2ccccc2)[C@@H]2CCO[C@H]12	none
O=C1NCc2ccccc2CC12CCCN2Cc1cc(F)ccc1F (stereo not drawn)	HEK293 tox 35µM, NIH3T3 tox inconclusive (no result: hNpr1 antagonist, FLuc inh)
Fc1ccc(-c2cc(CC3(NCc4ccco4)COC3)no2)cc1	HEK293 tox 89µM, NIH3T3 tox inconclusive
O=C(NC1CCN(Cc2cccc(-c3ccc(F)c(F)c3)c2)CC1)c1ccc(F)cc1	HEK293 tox 40µM, NIH3T3 tox 40µM (no result: hNpr1 antagonist, FLuc inh)
COCCNC(=O)C1CN(c2cccc(OC)c2)C(=O)N1 (stereo not drawn)	none
Cc1ccccc1CN1C[C@H](O)C[C@H]1c1nc(-c2ccncc2)no1	HEK293 tox inconclusive, NIH3T3 tox inconclusive
O=C(Nc1cccc(-c2nnc3n2CCCC3)c1)C1CCCC1	none
CC1=C[C@@H](CNC(=O)C2CC2)[C@H](C(C)C)C[C@H]1Cc1nc2ncccc2[nH]1	HEK293 tox inconclusive, NIH3T3 tox inconclusive
COc1cc(NC(=O)[C@H]2CC[C@H]3CO[C@](C)(NC(=O)c4cnccn4)C(=O)N32)ccc1F	HEK293 tox inconclusive
CCCCn1c(=O)c(C(=O)N2CCOCC2)nc2cccnc21	none (no result: hNpr1 antagonist, FLuc inh)
COc1ccc(-c2noc(-c3nc(C(C)C)no3)n2)cc1	HEK293 tox inconclusive, FLuc inh 11µM
COc1ccccc1-c1cc(N2CCOCC2=O)c2cncn2c1	NIH3T3 tox 100µM
Cc1ccc(NC(=O)N2CCC3(CC2)C(=O)N(CC(=O)N2CCCC2)CN3c2ccccc2)cc1	HEK293 tox inconclusive, NIH3T3 tox inconclusive, FLuc inh 8.9µM
Cc1ccc(NC(=O)Nc2ccccc2)c(=O)n1CC(=O)NCCN1CCCCC1	none
COc1ccc(C(=O)NC2CCCN(c3cc(-c4ccccc4)[nH]n3)C2)cc1F (stereo not drawn)	HEK293 tox inconclusive, NIH3T3 tox 15.8µM, FLuc inh inconclusive
Cn1cc(CN2C[C@@H](F)[C@@H](OCc3nc4ncccc4[nH]3)C2)c2ccccc21	HEK293 tox 89.1µM, NIH3T3 tox inconclusive
COC[C@@H]1CN(C(=O)Cc2ccccc2Cl)C[C@H]1C(N)=O	none
CCOc1cccc(CN2CCCC23Cc2ccccc2CNC3=O)c1 (stereo not drawn)	HEK293 tox 79µM!, NIH3T3 tox inconclusive (no result: hNpr1 antagonist, FLuc inh)
C[S+](=O)([O-])N1CCc2nc(C3CC3)nc(-c3ccc(Cl)cc3)c2C1	HEK293 tox inconclusive, NIH3T3 tox 32µM (no result: hNpr1 antagonist, FLuc inh)
CC(Cc1cnccn1)NC(=O)c1ccc2nc(-c3ccc(F)cc3)cn2c1 (stereo not drawn)	HEK293 tox inconclusive, FLuc inh 39.8µM
